Screening data (PubChem BioAssay)
Hits are enriched below; roughly 21% of the tested compounds scored in any of these assays.
Pf growth 96h – Primary qHTS for delayed death inhibitors of the malarial parasite plastid, 96 hour incubation; P. falciparum luciferase reporter growth, 96 h; Potency, µM (top dose mostly 28.7 µM), for inactives: at the top dose activity change, negative = inhibition, actives largely listed as inhibitors; actives 6.9% (n = 320,000); also: potency is read from the fitted curve at half-maximal effect; % is scaled to controls: 0 for no effect and ±100 for the full control effect
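Plates of compound plus infected erythrocytes (2% hematocrit, 0.05% parasitemia final) incubate 96 hours, 37 C, 5% CO2. Detection reagent added; reduced luminescence from the parasites' luciferase reporter flags inhibition.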
FBPA Giardia inh – qHTS Assay for Inhibitors of Fructose-1,6-bisphosphate Aldolase from Giardia Lamblia | AID 2451, 2010 | purified Giardia FBPA | A8B2U2 | actives 0.71% (n = 290,000) | Potency, µM (titrated, usually from 59.6 µM), for the others: at the highest dose activity, negative = inhibition, hits mostly inhibitors; also: potency is read from the fitted curve at half-maximal effect; % is scaled to controls: 0 for no effect and ±100 for the full control effect; nearly all actives have a fitted effect of over 55% in size
Target sequence (A8B2U2 whole entry, looked up): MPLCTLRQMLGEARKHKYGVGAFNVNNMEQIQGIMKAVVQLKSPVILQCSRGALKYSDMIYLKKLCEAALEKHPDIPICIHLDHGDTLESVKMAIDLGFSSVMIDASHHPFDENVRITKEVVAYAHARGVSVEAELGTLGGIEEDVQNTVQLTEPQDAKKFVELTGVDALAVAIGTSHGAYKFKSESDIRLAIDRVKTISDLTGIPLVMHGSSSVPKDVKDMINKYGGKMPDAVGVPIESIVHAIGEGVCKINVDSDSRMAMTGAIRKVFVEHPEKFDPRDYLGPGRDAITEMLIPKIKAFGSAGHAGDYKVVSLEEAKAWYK
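Giardia FBPA (40 nM reagent) was preincubated 10 min at RT with compound (up to 57.5 uM final), then substrate plus GAPDH/TPI/NAD/arsenate coupling system with diaphorase/resazurin was added; resorufin fluorescence (525/598 nm) was read after 20 min.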
Cycloheximide cs – Cycloheximide Counterscreen for Small Molecule Inhibitors of Shiga Toxin; actives 12% (n = 300,000); max response, %; cell reporter, cycloheximide protein synthesis inhibition counterscreen; in the data active = max response mostly above about 13%, no sharp cut-off; inactive = mostly below about 14%; also: read at 38.3 µM for the half of the compounds with a filed dose; 0% is about no effect
Pf growth 48h – Primary qHTS for delayed death inhibitors of the malarial parasite plastid, 48 hour incubation | P. falciparum luciferase growth in erythrocytes, 48 h | actives 5.9% (n = 310,000) | AID 504832, 2011 | Potency, µM (top dose mostly 28.7 µM), for the others: at the highest dose activity change, negative = inhibition, actives largely listed as inhibitors; also: potency is read from the fitted curve at half-maximal effect; % is scaled to controls: 0 for no effect and ±100 for the full control effect
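Luminescence readout; reporter = integrated firefly luciferase in P. falciparum. RBC culture at 2% hematocrit, 0.1% parasitemia final, 37 C/5% CO2; decreased signal taken as growth inhibition.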
Shiga toxin inh – A qHTS for Small Molecule Inhibitors of Shiga Toxin; Vero cells, Shiga toxin protein synthesis inhibition reporter; inhibition, % at 38.7 µM; AID 2315, 2010; actives 9.2% (n = 290,000); in the data active = inhibition mostly above about 28%, no sharp cut-off; inactive = mostly below about 43%; also: 0% is about no effect
NS1 inh – qHTS Assay for Inhibitors of Influenza NS1 Protein Function. actives 0.4% (n = 270,000). Potency, µM (doses to about 46.1 µM), for inactives: at the top dose activity, positive = more growth. AID 2326, 2010; calls by dose curve; also: potency is read from the fitted curve at half-maximal effect; actives are rising curves; nearly all actives have a fitted effect of over 50% in size
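S. cerevisiae expressing influenza A NS1, grown in glucose, washed, then diluted 1:100 into pH 6.0 -URA galactose medium with 23 nl compound. Growth recovery read as OD600; NS1-free strain serves as control.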
* = called active by the depositor. Unless noted, calls follow the shape of the dose curve; as a rule, active = well fitted curve in the direction sought with a large enough effect; inconclusive = small, poorly fitted or top-dose-only effect, or another doubt; inactive = no such curve, though single readings can be large; an effect the other way counts as inactive or inconclusive.

Screening O=C(O)CSc1ccc2ccccc2n1 returned Pf growth 96h inconclusive, FBPA Giardia inh 8%, Cycloheximide cs -1, Pf growth 48h 16%, Shiga toxin inh -4 and NS1 inh -24%.
`Cc1ccccc1NC(=O)C1Cc2ccccc2CN1C(=O)c1ccco1` (stereo not drawn) gave Pf growth 96h -27%, FBPA Giardia inh -12%, Cycloheximide cs 45*, Pf growth 48h -22%, Shiga toxin inh 77* and NS1 inh 8%.
O=C(NC1CC(=O)N(c2ccc3c(c2)OCCO3)C1)c1c(F)cccc1Cl (stereo not drawn) was read as Cycloheximide cs -2 and Shiga toxin inh -10.
Screening O=C(c1cc(-c2cccc(Cl)c2)on1)N1CCCC1 returned Pf growth 96h 24%, FBPA Giardia inh -2%, Cycloheximide cs 18*, Pf growth 48h 91%, Shiga toxin inh 71* and NS1 inh -17%.
CC(=O)c1ccc(N2CCN(C(=O)CCCn3c(=O)[nH]c4ccc(Br)cc4c3=O)CC2)cc1 was read as Pf growth 96h inconclusive, FBPA Giardia inh 4%, Cycloheximide cs 5, Pf growth 48h 10µM* and Shiga toxin inh -4.
`CCn1c(=O)c2sccc2n2c(CCCC(=O)N3CCN(c4ccccn4)CC3)nnc12` gave Pf growth 96h inconclusive, Cycloheximide cs 6, Pf growth 48h 10µM*, Shiga toxin inh 5 and NS1 inh 4%.
O=C(CCCN1C(=O)C(c2ccccc2)Oc2cccnc21)Nc1cccc(F)c1 (stereo not drawn) was read as Pf growth 96h inconclusive, FBPA Giardia inh 4%, Cycloheximide cs 17, Pf growth 48h 10µM*, Shiga toxin inh -1 and NS1 inh -18%.
Screening Brc1ccc(/C=N/Nc2nc3ccccc3o2)cc1 returned Pf growth 96h inconclusive, FBPA Giardia inh -15%, Cycloheximide cs 41*, Pf growth 48h 76%, Shiga toxin inh 57* and NS1 inh -45%.
For C=CCc1c(C)nc2ccc(C(=O)OCC)cc2c1Cl the results were Pf growth 96h inactive, FBPA Giardia inh -3%, Cycloheximide cs 10, Pf growth 48h -21%, Shiga toxin inh 41* and NS1 inh 0%.
Screening N#Cc1cccc(-c2nc(Nc3ccccc3)c3ccccc3n2)c1 returned FBPA Giardia inh -14%.
CC(C(=O)NC(C)(C)C)N1C(=O)c2cccc3cccc(c23)C1=O (stereo not drawn) was read as Pf growth 96h 16%, FBPA Giardia inh -2%, Cycloheximide cs 4, Pf growth 48h -12% and Shiga toxin inh -7.
`CN(CC(=O)Nc1ccc2c(c1)CCC2)CC(=O)Nc1ccccc1Br` gave Pf growth 96h 10%, FBPA Giardia inh -6%, Cycloheximide cs -1, Pf growth 48h 5% and Shiga toxin inh -16.
Screening CCCc1cc(C(=O)Nc2ccc(F)c(Cl)c2)no1 returned Pf growth 96h -3%, FBPA Giardia inh -2%, Cycloheximide cs 31*, Pf growth 48h 152%, Shiga toxin inh 94* and NS1 inh -21%.
`O=C(Nc1cccc(S(=O)(=O)N2CCCC2)c1)c1cccc(S(=O)(=O)N2CCOCC2)c1` gave Pf growth 96h inconclusive and Pf growth 48h 12µM*.
Screening Cc1ccc(Cl)cc1N1CCN(c2cccc[n+]2C)CC1 returned Pf growth 96h 0.74µM*, FBPA Giardia inh 4%, Cycloheximide cs 1, Pf growth 48h 4.1µM*, Shiga toxin inh -1 and NS1 inh -4%.
